# Measured values as given in PubChem BioAssay AID602440 (Sanford-Burnham Center for Chemical Genomics, 2012).
# The campaign covered roughly 360,000 compounds. About 2,300 (0.64%) were called active. What follows is part of a selection rich in actives, with near analogues and random picks from the rest. Values without a mark were called inactive. No stated cut-off is given here; in the data, active means inhibition mostly above about 40% (no sharp cut-off); inactive means mostly below about 27%.
# Biological target: Sentrin-specific protease 8 (Homo sapiens) (UniProt Q96LD8)
# Sequence (Q96LD8 whole entry, looked up): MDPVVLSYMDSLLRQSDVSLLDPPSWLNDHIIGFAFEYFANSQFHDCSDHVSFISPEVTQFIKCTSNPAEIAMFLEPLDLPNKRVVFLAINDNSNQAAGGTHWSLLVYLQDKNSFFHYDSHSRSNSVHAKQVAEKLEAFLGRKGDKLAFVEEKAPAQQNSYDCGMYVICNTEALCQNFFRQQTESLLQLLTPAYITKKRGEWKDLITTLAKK
# Test: blockers of SENP8 deneddylase activity – biochemical, fluorescence, Nedd8 protein substrate, uHTS, primary screen (AID 602440)
# Conditions: recombinant SENP8, Nedd8 substrate fluorescence; at 20 µM; active compounds read high
row,Structure (SMILES),inhibition
1,COc1ccc(N(CC(=O)NCCSCc2cccc(Cl)c2)S(C)(=O)=O)cc1,16.9%
2,COc1ccc2c(c1)N(C)/C(=C1/SC(=S)N(NC(C)=O)C1=O)S2,1.5%
3,Cc1ccc(S(=O)(=O)NC(=O)COc2ccccc2C)cc1,12.8%
4,Cc1ccc(CNC(=O)C2(C(F)(F)F)C/C(=C\Cc3ccccc3)CCCO2)o1 (stereo not drawn),12.6%
5,O=C(Nc1ccccc1C(F)(F)F)N1CCCC1c1cccnc1 (stereo not drawn),6.2%
6,CCOc1c(Br)cc(/C=C2\C(=O)N(CCC#N)N=C2C)cc1OC,50.8% (active)
7,CCc1ccc(-c2nnn(Cc3nn[nH]n3)n2)cc1,41.5% (active)
8,CCn1cc(C(=O)N2CC(C)CC(C)C2)c(=O)c2cc(S(=O)(=O)N3CCCC3)ccc21 (stereo not drawn),11.3%
9,CC(C)(C)c1cc(P(=O)(c2ccccc2)c2ccccc2)ccc1O,20.7%
10,Cc1cc([N+](=O)[O-])ccc1NCc1cccc([N+](=O)[O-])c1,29.2%
11,O=C(CSc1nnc2ccccn12)c1ccccc1,-1.2%
12,Oc1cccc(C2c3[nH]c4ccccc4c3CCN2Cc2cnn(-c3ccccc3)c2)c1 (stereo not drawn),-56.9%
13,C[C@H](NC(=O)c1ccccc1Cl)C(=O)OCC(=O)N1CCN(c2ccccc2)CC1,12.8%
14,CC1(C)Cc2cccc(OCC(=O)Nc3nccs3)c2O1,42.4% (active)
15,O=C(/C=C/c1ccc([N+](=O)[O-])o1)NNC(=O)c1ccc(F)cc1,19.8%
16,CC(C)Cc1nnc(NC(=O)CCc2ccccc2)s1,2.2%
17,O=C(CNCc1ccc(Cl)cc1)Nc1cccc(C(=O)O)c1,23%
18,COC(=O)[C@]12CCCCC=C1N(Cc1ccc3c(c1)OCO3)C(=O)[C@H](CC(=O)NCc1cccs1)C2,19.5%
19,COc1ccc(NC(=O)/C(N=Nc2cccc(S(=O)(=O)Nc3ccc(SC(F)F)cc3)c2)=C(\C)O)cc1,38.3% (active)
20,OC(COCC1COc2ccccc2O1)CN1CCN(c2ccc(F)cc2)CC1 (stereo not drawn),16.7%

row,Structure (SMILES),inhibition
1,CCN(CC)CCN(C)C(c1ccnc2ccccc12)c1nnnn1-c1ccc2c(c1)OCCO2 (stereo not drawn),7.5%
2,CN(C(=O)c1cccc(NC(=O)Cc2ccc([N+](=O)[O-])cc2)c1)C1CCC1,19.5%
3,Cc1cc(-c2ccccc2)nc(N2CCC(C(=O)NC34CC5CC(CC(C5)C3)C4)CC2)n1,-325%
4,CCOc1ccc(NCCC(=O)c2ccc3c(c2)OCO3)cc1,37.1% (active)
5,NC(=O)c1ccc(N2CCOCC2)nc1,10.6%
6,O=C(CCNS(=O)(=O)c1ccccc1)NCCSc1ccc(Br)cc1,9%
7,CCN(CC)CCCNC(=O)CCn1nc(-c2ccc(Cl)cc2)ccc1=O,13.2%
8,O=C(c1ccccc1)N1CCN(c2ccc([N+](=O)[O-])c(NCc3ccco3)c2)CC1,41.8% (active)
9,COc1ccc(C(=O)N2CCC(C(=O)Nc3cccc(C)c3)CC2)cc1OC,9.3%
10,CC(C)CN1CCC1(C)C(=O)Nc1ccc(OC(F)F)cc1 (stereo not drawn),5.2%
11,COc1cc(C(F)(F)F)c(C(=O)N(C)c2ccc(Cl)cc2)cn1,-0.9%
12,O=C(/C=C/c1cccs1)NCc1cccnc1,-2.1%
13,CC(C)Cc1nnc(NC(=O)CCC(=O)Nc2ccc3cn[nH]c3c2)s1,42.9% (active)
14,CN(C(=O)COC(=O)CNC(=O)C12CC3CC(CC(C3)C1)C2)c1ccccc1,2%
15,CCN=C1SC(CC(=O)Nc2ccc(C)cc2)C(=O)N1CC (stereo not drawn),40.5% (active)
16,CCCCNS(=O)(=O)CCNCc1ccccc1OC,5.2%
17,CCN(CC(=O)NC1CCS(=O)(=O)C1)S(=O)(=O)c1ccccc1 (stereo not drawn),3.6%
18,CN1C(=O)/C(=C/C=C2\SCCN2C)OC1=S,43.8% (active)
19,COC(=O)C(C)N=Cc1ccccc1 (stereo not drawn),0.2%
20,CC(C)[C@H](NC(=O)OCc1ccccc1)C(=O)OCc1ccccc1,5.8%

row,Structure (SMILES),inhibition
1,O=C(NCc1ccco1)/C(=C\c1cccc([N+](=O)[O-])c1)NC(=O)c1ccco1,9.4%
2,CCNc1nc(N)nc(Oc2ccc(OCC)nn2)n1,6.3%
3,COC(=O)Cn1c(=NC(=O)c2cc(OC)c(OC)c(OC)c2)sc2cc(OC)ccc21,-398%
4,Oc1ccc(N=Cc2sc3ccccc3c2Cl)cc1,87.5% (active)
5,O=C(C/C(=N\NC(=O)c1ccccc1Br)C(F)(F)F)c1cccs1,25.6%
6,O=[N+]([O-])c1ccc(N2CCN(S(=O)(=O)c3ccccc3)CC2)cc1N1CCc2ccccc2C1,-132%
7,N#Cc1cccc(NC(=O)CN2CCCCCC2)c1,7.3%
8,CN1CCn2cnc(C(=O)NCC(=O)OC(C)(C)C)c2C1=O,14.9%
9,CN(C)S(=O)(=O)c1cc(C(=O)Nc2ccn(C)n2)c(Cl)cc1Cl,19.3%
10,Cc1ccc(N(Cc2ccccc2O)C(=O)c2ccccc2F)cc1,43.7% (active)
11,Cc1ccc(CN2CCCOCCS2(=O)=O)cc1,13.5%
12,CCCCN1CC(N2CCN(Cc3cccc(C)c3)CC2)CS1(=O)=O (stereo not drawn),12.1%
13,CCOC(=O)c1[nH]c(C)c(C(=O)OCC(=O)N2c3ccccc3CC2C)c1C (stereo not drawn),31.3%
14,O=C(NC1=CC(=O)c2ccccc2C1=O)c1ccccc1,44.7% (active)
15,CS(=O)(=O)c1ccc(C(=O)OCC(=O)NNC(=O)COc2ccc(Cl)cc2)cc1,11.8%
16,O=S1(=O)CCN2C(=N1)SC1=C2CCN(Cc2ccccc2)C1,21.1%
17,Cc1ccc(S(=O)(=O)N/N=C(\c2ccccc2)C2CC2)cc1,3.3%
18,Cc1ccc(F)cc1NC(=O)c1cccc(N(C)C)c1,-82.7%
